# Reference: PubChem BioAssay
# Activity calls are given as the source filed them. Unless noted, how the calls were made is not given here.
# What was measured:
# [1] = HepG2 liver cancer cell viability effects, profiling panel, resazurin fluorescence, 24 h, PK04 Diversity Set (AID 1172); settings: higher = more signal
# [2] = basal S. cerevisiae growth modulation, no modifier, primary screen, OD600, strain BY4716, 24 h, basal condition (AID 1173); settings: OD600, 24 h, higher = more signal, called active from +8 up or from −8 down
# [3] = MM1S myeloma cell viability, profiling panel, resazurin fluorescence, basal, 24 h, PK04 Diversity Set (AID 1174); settings: higher = more signal, called active from +8 up or from −8 down;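 further: MM1S multiple myeloma cell line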
# [4] = biological target: Dihydroorotate dehydrogenase (quinone), mitochondrial (Plasmodium falciparum (isolate 3D7)) (UniProt Q08210); assay: PfDHODH enzyme inhibitors, primary screen, biochemical, C-terminal His tag, absorbance 600 nm (AID 1175); settings: DCIP absorbance 600 nm, higher = more signal, called active from +8 up or from −8 down;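 further: recombinant parasite enzyme with a five histidine tag at its C terminus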
# Dihydroorotate dehydrogenase (quinone), mitochondrial (Plasmodium falciparum (isolate 3D7)), sequence (Q08210 whole entry, looked up): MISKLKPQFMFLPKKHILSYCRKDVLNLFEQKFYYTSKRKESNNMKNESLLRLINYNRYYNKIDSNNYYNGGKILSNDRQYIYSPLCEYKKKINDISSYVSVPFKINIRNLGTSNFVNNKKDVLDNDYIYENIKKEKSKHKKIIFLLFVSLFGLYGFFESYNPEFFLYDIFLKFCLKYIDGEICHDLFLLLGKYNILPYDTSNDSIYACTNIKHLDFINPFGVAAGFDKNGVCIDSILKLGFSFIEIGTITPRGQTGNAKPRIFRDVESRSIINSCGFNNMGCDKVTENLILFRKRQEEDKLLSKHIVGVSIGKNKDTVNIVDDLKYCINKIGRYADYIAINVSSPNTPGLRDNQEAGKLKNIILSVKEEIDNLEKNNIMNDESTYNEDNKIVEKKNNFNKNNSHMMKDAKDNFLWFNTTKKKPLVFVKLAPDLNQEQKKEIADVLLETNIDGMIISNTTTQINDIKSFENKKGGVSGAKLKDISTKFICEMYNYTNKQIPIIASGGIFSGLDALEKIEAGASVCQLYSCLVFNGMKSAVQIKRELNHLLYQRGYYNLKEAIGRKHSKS
# [5] = P. aeruginosa biofilm formation inhibitors, primary screen, strain PAO1, LB-PBS medium, absorbance 600 nm (AID 1176); settings: P. aeruginosa PAO1 growth/biofilm, A600, 12 h; higher = more signal
# [6] = S. cerevisiae RM11-1a growth modifiers, primary screen, strain RM11-1a, OD600, basal, 24 h (AID 1177); settings: OD600, 24 h, higher = more signal, called active from +8 up or from −8 down;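 further: cultures grown under basal conditions with no added stressor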
# [7] = E. coli acrAB mutant growth effects, primary screen, E. coli filamentation inducers, strain DRC39, OD650, 24 h (AID 1178); settings: higher = more signal, called active from +8 up or from −8 down;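 further: growth measured as culture turbidity by optical density at 650 nm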
# [8] = E. coli acrAB mutant growth effects, primary screen, E. coli filamentation inducers, strain DRC39, OD650, 48 h (AID 1179);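 further: screen aims at cell division blockers that make cells filament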; settings: E. coli DRC39 delta-acrAB growth, higher = more signal, called active from +8 up or from −8 down
# [9] = RPMI8226 myeloma cell viability, profiling panel, resazurin fluorescence, basal, 24 h, PK04 Diversity Set (AID 1180); settings: higher = more signal;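 further: RPMI8826 multiple myeloma cell line at 5000 cells per well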
# [10] = biological target: E3 ubiquitin-protein ligase XIAP (Homo sapiens) (UniProt P98170); assay: XIAP binders, primary screen, biophysical, small-molecule microarray, fluorescence 635 nm (AID 1181); settings: small-molecule microarray binding, higher = more signal;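 further: score merges 667 nm emission and signal to noise over triplicate slides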
# E3 ubiquitin-protein ligase XIAP (Homo sapiens), sequence (P98170 whole entry, looked up): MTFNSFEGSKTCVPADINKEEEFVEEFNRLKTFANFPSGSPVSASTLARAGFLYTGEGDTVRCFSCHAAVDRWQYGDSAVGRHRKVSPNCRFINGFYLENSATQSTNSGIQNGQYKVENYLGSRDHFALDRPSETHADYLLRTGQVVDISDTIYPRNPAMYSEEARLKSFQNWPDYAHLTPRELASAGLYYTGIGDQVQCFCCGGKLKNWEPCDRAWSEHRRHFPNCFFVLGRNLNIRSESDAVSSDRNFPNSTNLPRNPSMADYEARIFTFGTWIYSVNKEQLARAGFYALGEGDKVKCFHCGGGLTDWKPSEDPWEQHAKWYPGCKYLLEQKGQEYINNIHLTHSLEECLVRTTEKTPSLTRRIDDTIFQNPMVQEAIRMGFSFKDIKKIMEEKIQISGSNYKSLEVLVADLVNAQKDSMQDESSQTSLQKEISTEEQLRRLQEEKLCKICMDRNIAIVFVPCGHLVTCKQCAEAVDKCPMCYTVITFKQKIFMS
# [11] = tested on: XIP peptide (Xip251-270) binding; assay: small-molecule binders of XIP peptide, primary screen, biochemical, small-molecule microarray, fluorescence 635/667 nm, 0.1 µg/mL protein (AID 1182); settings: fluorescent protein binding, 635 nm, higher = more signal, called active from +8 up or from −8 down
# XIP peptide (Xip251-270) = assay: small-molecule binders of XIP peptide, primary screen, biochemical, small-molecule microarray, fluorescence 635/667 nm, 0.5 µg/mL protein (AID 1183); settings: small-molecule microarray binding, fluorescence 635 nm; higher = more signal
# [12] = Plasmodium falciparum growth inhibition, primary screen, strain 3D7, DAPI fluorescence, 100 nL (AID 1184);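 further: parasites grown inside human red blood cells in medium with human serum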; settings: P. falciparum 3D7 growth, 3 d, higher = more signal
# [13] = biological target: Homeobox protein Hox-A13 (Mus musculus) (UniProt Q62424); assay: inhibitors of HoxA13-DNA binding, primary screen, biochemical, fluorescence polarization, labeled oligonucleotide (AID 1185); settings: 15 min, higher = more signal, called active from +8 up or from −8 down
# Homeobox protein Hox-A13 (Mus musculus), sequence (Q62424 whole entry, looked up): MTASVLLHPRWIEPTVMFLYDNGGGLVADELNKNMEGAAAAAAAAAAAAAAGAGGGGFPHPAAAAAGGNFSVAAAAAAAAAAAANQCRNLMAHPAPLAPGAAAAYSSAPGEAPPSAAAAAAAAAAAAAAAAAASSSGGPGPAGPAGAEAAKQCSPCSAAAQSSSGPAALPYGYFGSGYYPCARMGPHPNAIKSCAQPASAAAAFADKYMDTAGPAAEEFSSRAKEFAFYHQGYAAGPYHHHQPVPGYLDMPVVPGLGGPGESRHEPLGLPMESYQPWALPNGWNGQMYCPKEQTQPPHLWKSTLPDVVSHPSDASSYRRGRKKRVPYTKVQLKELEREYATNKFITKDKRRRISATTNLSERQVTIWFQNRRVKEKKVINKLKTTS
# [14] = inhibitors of hydroxyurea-induced Chk1 phosphorylation, primary screen, imaging, HeLa, phospho-Chk1 antibody, percent positive cells (AID 1186); settings: hydroxyurea-induced phospho-Chk1 immunofluorescence imaging, higher = more signal
# [15] = inhibitors of hydroxyurea-induced Chk1 phosphorylation, primary screen, imaging, HeLa, phospho-Chk1 nuclear intensity (AID 1187); settings: hydroxyurea-induced phospho-Chk1 immunofluorescence imaging, higher = more signal
SMILES,z-score [1],z-score [2],z-score [3],composite z-score [4],z-score [5],z-score [6],z-score [7],z-score [8],z-score [9],composite z-score [10],composite z-score [11],composite z-score (XIP peptide (Xip251-270)),z-score [12],z-score [13],z-score [14],z-score [15]
CC(C)N1C(=O)c2ccccc2[C@](C)(C(=O)NCc2ccccc2)[C@@H]1c1ccc(CO)cc1,-0.394,-0.704 (inactive),-1.09 (inactive),0.0524 (inactive),1.06 (inactive),-0.271 (inactive),0.0861 (inactive),-0.681 (inactive),0.121,0.0623,-0.534 (inactive),0.48,-0.771,-1.51 (inactive),0.0268 (inactive),0.0578 (inactive)
CN1C(=O)C2C=CC(C(O)c3cc(C(F)(F)F)cc(C(F)(F)F)c3)N(N3CCCCC3)C2C1=O (stereo not drawn),-0.55,1.36 (inactive),-0.136 (inactive),0.929 (inactive),0.049 (inactive),2.29 (inactive),-0.289 (inactive),-0.795 (inactive),0.493,-0.295,0.11 (inactive),0.289,-0.0782,-4.54 (inactive),-1.22 (inactive),-1.63 (inactive)
C=C(CCCC)C(=O)CC[C@H](OC(=O)c1cccnc1)c1ccccc1OCCO,0.619,-0.716 (inactive),-2.19 (inactive),-0.363 (inactive),-0.317 (inactive),-1.61 (inactive),0.836 (inactive),-0.0762 (inactive),-2.29,0.0374,0.0328 (inactive),0.222,-3.02,-5.25 (inactive),-1.12 (inactive),-0.27 (inactive)
C=C[C@H](COC(C)=O)N(C(=O)OC(C)(C)C)S(=O)(=O)c1ccc(Br)cc1,0.738,-0.705 (inactive),-0.76 (inactive),-0.0237 (inactive),-0.621 (inactive),0.625 (inactive),0.623 (inactive),0.386 (inactive),-0.17,0.137,0.252 (inactive),-0.263,1.18,-2.87 (inactive),-0.255 (inactive),0.0038 (inactive)
O=C1NC(=O)C2C1C=CC(C(O)Cc1ccccc1)N2Nc1ccc(Cl)cc1Cl (stereo not drawn),-0.985,-7.58 (inactive),-1.56 (inactive),-0.276 (inactive),0.53 (inactive),0.181 (inactive),-0.655 (inactive),-0.603 (inactive),-1.04,0.13,0.0966 (inactive),-0.474,0.17,-5.64 (inactive),0.985 (inactive),1.09 (inactive)
C=CCNC(=O)[C@H]1[C@@H]2C(=O)O[C@@H](c3ccccc3)[C@@H](c3ccccc3)N2[C@@H](c2ccc(O)cc2)[C@]12C(=O)N(C(=O)OCCOC)c1ccc(C#CCNC(N)=O)cc12,-0.173,0.516 (inactive),0.244 (inactive),0.132 (inactive),0.911 (inactive),1.14 (inactive),0.204 (inactive),-0.135 (inactive),-0.17,-0.219,0.17 (inactive),0.53,2.38,-3.07 (inactive),-0.237 (inactive),-0.625 (inactive)
O=C1OCC=C[C@H]2OC34C=CCN(CCN5CCOCC5)C(=O)[C@H]3N(CCCO)C(=O)[C@@H]4[C@@H]12 (stereo partly drawn),-0.31,-0.187 (inactive),-1.4 (inactive),-0.283 (inactive),-0.385 (inactive),0.451 (inactive),-0.514 (inactive),-1.15 (inactive),-0.0279,0.0222,-0.0676 (inactive),-0.0046,-1.83,-4.01 (inactive),0.2 (inactive),0.099 (inactive)
CCOC(=O)C[C@H]1[C@H](OC(=O)Cc2ccc3c(c2)OCO3)[C@@H](NC(=O)c2ccc3ccccc3c2)c2cc(OCCCO)ccc2N1C(=O)c1ccccc1,0.898,-0.206 (inactive),-1.09 (inactive),-0.777 (inactive),0.69 (inactive),0.738 (inactive),-0.241 (inactive),0.15 (inactive),-0.52,-0.0426,0.0654 (inactive),0.263,0.168,-2.57 (inactive),-0.251 (inactive),-0.629 (inactive)
CC(C)C[C@@H]1NC(=O)[C@@H]2C[C@H](C(=O)NCCCCCN)[C@H](c3cccc(OCCO)c3)N2C1=O,-0.573,-1.22 (inactive),0.522 (inactive),-1.78 (inactive),0.792 (inactive),-2.75 (inactive),1.06 (inactive),1.75 (inactive),0.465,0.0337,0.0825 (inactive),0.758,-0.0757,-3.34 (inactive),-0.356 (inactive),-0.49 (inactive)
Cc1ccc(S[C@]2(C(=O)NCCN3CCOCC3)CC(=O)N(Cc3ccccc3)[C@@H]2c2ccc(CO)cc2I)cc1,-0.396,-3.23 (inactive),-2.91 (inactive),-4.58 (inactive),0.422 (inactive),-1.71 (inactive),0.359 (inactive),-0.46 (inactive),-2.02,-0.152,0.302 (inactive),0.0473,-1.44,-1.69 (inactive),-0.0659 (inactive),0.184 (inactive)
O=C(NCc1ccccc1)[C@@]1(Cc2ccccc2)N=C(c2ccc(OCCCO)cc2)O[C@H]1c1ccccc1,-0.0664,0.629 (inactive),-1.67 (inactive),0.987 (inactive),0.494 (inactive),1.7 (inactive),0.482 (inactive),-0.3 (inactive),-2.66,-0.0563,1.46 (inactive),0.684,-2.39,-1.7 (inactive),-0.306 (inactive),0.0631 (inactive)
OC([C@@H]1CC(c2ccccc2)=NO1)[C@H]1CC(c2ccccc2)=NO1 (stereo partly drawn),0.447,-1.39 (inactive),0.129 (inactive),-0.543 (inactive),-0.0704 (inactive),1.16 (inactive),2.32 (inactive),1.16 (inactive),0.236,-0.159,0.267 (inactive),-0.444,0.557,-0.163 (inactive),-0.801 (inactive),-1.25 (inactive)
O=C1O[C@@H](c2ccccc2)[C@@H](c2ccccc2)N2[C@@H](c3ccc(OCCO)cc3)[C@]3(C(=O)Nc4ccccc43)[C@@H](C(=O)NC[C@H](O)c3ccccc3)[C@H]12,0.665,1.33 (inactive),0.251 (inactive),-0.854 (inactive),2.44 (inactive),1.84 (inactive),0.0225 (inactive),-0.348 (inactive),-0.0509,-0.117,1.29 (inactive),0.345,0.0884,-5.41 (inactive),0.167 (inactive),0.696 (inactive)
C=CCNC(=O)[C@@H]1[C@H]2C(=O)O[C@H](c3ccccc3)[C@H](c3ccccc3)N2[C@H](c2ccc(OCCO)cc2)[C@@]12C(=O)Nc1ccc(C#Cc3ccc(OC)cc3)cc12,-0.662,1.84 (inactive),-0.718 (inactive),-4.91 (inactive),1.81 (inactive),2.6 (inactive),-1.48 (inactive),-1.2 (inactive),-1.25,0.0181,1.37 (inactive),0.792,-2.28,-1.61 (inactive),0.166 (inactive),0.143 (inactive)
COCCn1c(C(=O)N2CCCC2)cc2c1C[C@H]1CN(C(=O)c3ccccc3)[C@@](Cc3ccc(F)cc3)(C(=O)OC)[C@@H]21,0.203,0.734 (inactive),-0.829 (inactive),-0.343 (inactive),0.315 (inactive),0.39 (inactive),-0.0243 (inactive),-0.622 (inactive),-1.37,0.0927,0.254 (inactive),0.794,-1.01,-5.83 (inactive),0.0536 (inactive),0.375 (inactive)
C=CCOC(=O)[C@@H]1[C@H]2C(=O)O[C@H](c3ccccc3)[C@H](c3ccccc3)N2[C@H](c2ccc(OCCOC(=O)[C@@H]3C[C@@H]4C(=O)N[C@@H](CCCCN(C)C)C(=O)N4[C@@H]3c3ccc(O)cc3)cc2)[C@@]12C(=O)Nc1ccc(I)cc12,0.883,-0.955 (inactive),-0.078 (inactive),-0.262 (inactive),0.531 (inactive),1.65 (inactive),-0.821 (inactive),0.0885 (inactive),-0.153,-0.157,1.45 (inactive),0.783,-0.369,5.96 (inactive),-0.0333 (inactive),0.121 (inactive)
[N-]=[N+]=NCc1ccccc1[C@@H]1OC(c2ccc(OCCCO)cc2)=N[C@]1(CCS(=O)(=O)c1ccccc1)C(=O)NCCN1CCOCC1,-1.13,-0.276 (inactive),-0.346 (inactive),0.328 (inactive),0.286 (inactive),0.935 (inactive),0.239 (inactive),0.564 (inactive),-0.185,0.703,1.16 (inactive),0.853,-2.19,-2.41 (inactive),0.0054 (inactive),-0.373 (inactive)
COc1cc(CO)cc(I)c1O[C@H]1C=C(C(=O)NCCO)C[C@@H](N(CCN2CCOCC2)C(=O)C2CCOC2)[C@@H]1O (stereo partly drawn),1.66,-2.49 (inactive),0.85 (inactive),0.938 (inactive),0.355 (inactive),0.0222 (inactive),2.68 (inactive),1.5 (inactive),0.923,0.02,0.384 (inactive),0.551,0.199,-7.57 (inactive),-0.182 (inactive),0.246 (inactive)
